Consider 96 compounds from PubChem BioAssay AID504332 (National Center for Advancing Translational Sciences (NCATS), 2011).

About 31,000 (8.9%) of roughly 350,000 compounds were called active. Entries that show only a call come without a potency. About 15% were inconclusive and are not listed. Calls follow the shape of the dose curve; as a rule, active = well fitted inhibition curve with a large enough effect; inconclusive = small, poorly fitted or top-dose-only effect; inactive = no such curve, though single readings can be large or run the other way. Only a selection was taken, and actives are over-represented in it overall.
Potency is read from the fitted curve at half-maximal effect.

Chain of Histone-lysine N-methyltransferase EHMT2 (Homo sapiens) (Q96KQ7 913-1193 limits assumed): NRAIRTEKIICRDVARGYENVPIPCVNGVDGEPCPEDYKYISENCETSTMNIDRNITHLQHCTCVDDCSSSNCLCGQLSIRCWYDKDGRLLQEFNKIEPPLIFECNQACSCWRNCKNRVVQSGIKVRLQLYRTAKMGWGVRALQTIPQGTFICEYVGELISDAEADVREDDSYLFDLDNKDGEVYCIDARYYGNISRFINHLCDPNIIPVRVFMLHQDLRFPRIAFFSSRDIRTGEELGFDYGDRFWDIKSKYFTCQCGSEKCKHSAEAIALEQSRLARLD

The assay concerns the target Histone-lysine N-methyltransferase EHMT2 (Homo sapiens) (UniProt Q96KQ7). Briefly: qHTS Assay for Inhibitors of Histone Lysine Methyltransferase G9a. Also: nearly all actives have a fitted effect of over 75% in size. The settings on record: G9a H3K9 monomethylation, AlphaScreen, 2 h; series mostly up to 59 µM. The gist of the method: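 Compounds were preincubated with 20 nM G9a for 15 min, after which biotinylated H3K9 peptide (500 nM) and SAM (20 uM) started a 2 h room-temperature reaction. Monomethylated product was quantified by antibody-based AlphaScreen chemiluminescence.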
On to `Cc1cccc(C(=O)Nc2ccccc2-c2nnn(CC(=O)Nc3ccc4c(c3)OCCO4)n2)c1`, for which the activity, negative = inhibition is 48.1% [at 12.7 µM] (inactive). Still for that read-out and setting: the same measure for `O=C(Nc1ncccc1O)c1ccc(S(=O)(=O)N2CCCC2)cc1`: 6.98% [at 12.7 µM] (inactive). For `Clc1ccc(CN2CCCCCC2)cc1Cl`, the Potency was 22.4 µM (active). On the same count and under the same terms, in the case of `Cc1cc(F)ccc1NC(=O)C(C)n1c2ccccc2c2nc(=O)cc(C)n21` (stereo unspecified) it was “inactive”. On to `Cc1ccc(Cl)cc1-n1ncc2c(N3CCC(C(N)=O)CC3)ncnc21`, for which the Potency entry was “inactive”. In the case of `CCOc1ccccc1N(CC)C(=O)Nc1cn(C)c(=O)c2ccccc12`, the Potency entry is “inactive”. With `O=C(O)CCn1c(Cc2ccccc2)nc2ccccc21`, the Potency result is “inactive”. Still for that read-out and setting: the same measure for `CC(=O)c1nc2ccccc2n1Cc1ccccc1`: “inactive”.

Regarding `O=C(CN1C(=O)S/C(=C\c2ccccc2Cl)C1=O)NC1C=CS(=O)(=O)C1` (stereo unspecified), the activity, negative = inhibition is 25.3% [at 102 µM] (inactive). For `CSc1ccccc1NC(=O)COC(=O)CCCOc1ccc(C)cc1`, the activity, negative = inhibition was 61.2% [at 102 µM] (inactive).

For the compound `Cc1ccc(C(=O)CN2C(=O)NC3(CCOc4ccccc43)C2=O)s1` (stereo unspecified), the activity, negative = inhibition was -5.02% [at 2.33 µM] (inactive).

`CCOC(=O)Cc1ccc(NC(=O)Nc2c[nH]c(=O)[nH]c2=O)cc1`: the Potency result was “inactive”. Turning to `c1ccc(CSc2nnc(-c3ccco3)c(-c3ccco3)n2)cc1`, the Potency is 6.31 µM (active). Take `CCC(CC)C(=O)N1CCc2cc(OC)c(OC)cc2C1COc1ccc(F)cc1` (stereo unspecified): the Potency result was “inactive”. For `O=C1CCCc2cc(S(=O)(=O)N3CCCC(C(=O)NCc4ccccc4)C3)ccc2N1` (stereo unspecified), the Potency entry was “inactive”. `COc1ccc(NC(=O)c2cc([N+](=O)[O-])ccc2NC(=O)CNC2CCCCC2C)c(OC)c1` (stereo unspecified): the Potency entry was “inactive”. Take `Cc1ccc2oc3c(c(=O)c2c1)C(c1ccc([N+](=O)[O-])cc1)N(CCCN1CCOCC1)C3=O` (stereo unspecified): the Potency entry was “inactive”. As to `COc1cc(C2c3c(oc4ccccc4c3=O)C(=O)N2c2nc(C)c(C)s2)ccc1O` (stereo unspecified), the Potency entry was “inactive”. The same measure, in the same setting: in the case of `O=C1/C(=C\c2ccsc2)NC(=S)N1c1ccccc1` it was 50.1 µM (active); in that of `C=CCOc1c(CNn2cn[nH]c2=S)cccc1OC`, 20 µM (active). On to `Cc1cc(NC(=O)COc2ccc([N+](=O)[O-])cc2)no1`, for which the activity, negative = inhibition was -2.93% [at 12.7 µM] (inactive). Regarding `Cc1cc(N2CCN(S(=O)(=O)c3ccc(C)c(C)c3)CC2)c2ccccc2n1`, the activity, negative = inhibition was 22.6% [at 12.7 µM] (inactive).

Regarding `COc1cc(CN2CCC(n3nccc3NC(=O)CCCc3ccccc3)CC2)ccc1O`, the Potency is 70.8 µM (active). The same measure, in the same setting: the same measure for `COc1ccccc1C(=O)NNC(=O)CCN1C(=O)/C(=C\c2ccccc2)SC1=S`: “inactive”; for `Cc1ccc(C(=O)c2c(NC(=O)c3ccccc3)sc(C)c2C)cc1`: 8.91 µM (active). Still for that read-out and setting: the same measure for `COc1ccc(CCNC(=O)Cn2c(=O)cc(C(F)(F)F)c3c(C)nn(C)c32)c(OC)c1`: “inactive”. As for `CCc1ccc(S(=O)(=O)NCC(O)COc2ccc(OC)cc2)cc1` (stereo unspecified), the Potency entry was “inactive”. Still for that read-out and setting: in the case of `Brc1ccccc1CN1CCC(Cc2ccccc2)CC1` it was 44.7 µM (active). On the same count and under the same terms, in the case of `COc1ccc(Cl)cc1C(=O)Nc1ccc(N(C)C(C)=O)cc1` it was “inactive”; in that of `Cc1nc2ccc(S(=O)(=O)N(CC(=O)Nc3ccc(F)cc3)Cc3ccccc3)cc2s1`, “inactive”. For `C/C(=N\OC(=O)c1ccccc1)c1c(C)nc2cc(C)ccn12`, the Potency is 50.1 µM (active). Same read-out and setting: in the case of `O=C(Cc1ccccc1)NNC1CC(=O)N(c2ccc(Br)cc2)C1=O` (stereo unspecified) it was “inactive”; in that of `Cc1ccccc1-c1nc(SCC(=O)N(C)c2ccccc2)c2c(=O)n(C)c(=O)n(C)c2n1`, “inactive”.

As for `S=C(Nc1cccnc1)Nc1ccccn1`, the activity, negative = inhibition is -8.13% [at 2.33 µM] (inactive).

In the case of `CN(C)c1ccc(/C=N\S(=O)(=O)c2ccccc2)cc1`, the Potency entry was “inactive”. `Cc1cccn2c(=O)c(C(=O)NC(C)c3ccccc3)cnc12` (stereo unspecified): the Potency result is “inactive”. Same read-out and setting: the same measure for `COc1ccc(Cn2c(=O)n(-c3ccccc3C)c(=O)c3c4c(sc32)CN(C(C)=O)CC4)cc1`: “inactive”. Still for that read-out and setting: in the case of `Clc1nc(NC2CCCC2)nc(N2CCOCC2)n1` it was “inactive”.

With `COc1ccc(C(=O)O/N=C(\N)Cc2ccc(Cl)cc2Cl)cc1OC`, the Potency entry was “inactive”. Same read-out and setting: in the case of `COc1cccc(C(=O)NC2(C(F)(F)F)C(=O)Nc3c2c(=O)[nH]c(=O)n3-c2ccc(C)cc2)c1` (stereo unspecified) it was “inactive”. On the same count and under the same terms, in the case of `O=C(Nc1cccc2cccnc12)c1cccc2c(Br)cccc12` it was “inactive”; in that of `Cc1cc(NC(=O)CCN2CCN(Cc3ccccc3)CC2)ccc1Br`, 44.7 µM (active); in that of `COc1ccc(CS(=O)/C(Cl)=C(/Cl)C(=O)Nc2ccc(OC)nc2)cc1` (stereo unspecified), 11.2 µM (active). For the compound `COc1ccccc1C(=O)N(Cc1ccc(C)o1)C1CCS(=O)(=O)C1` (stereo unspecified), the Potency result is “inactive”. With `Cn1nnnc1SCCCNCc1ccc(Cl)cc1`, the Potency result is “inactive”. Regarding `CCOCC(=O)NCc1ccc2c(c1)cc(C)n2C`, the Potency was 35.5 µM (active).

In the case of `COc1ccc(N2C(=O)c3cccc4cccc(c34)C2=O)nn1`, the activity, negative = inhibition is -3.86% [at 12.7 µM] (inactive). On the same count and under the same terms, the same measure for `CCC1(CC)NC(=O)N(CC(=O)OCC(=O)c2cc(C)c(C)cc2C)C1=O`: -8.44% [at 102 µM] (inactive). On to `Cc1nc2ccccc2c(=O)n1-c1ccc(F)c(NC(=O)c2cccs2)c1`, for which the activity, negative = inhibition was -27.2% [at 102 µM] (inactive). In the case of `COc1cccc(-n2c(=S)sc3c(=O)n(-c4ccccc4OC)c(SCC4OCCO4)nc32)c1`, the Potency result was “inactive”.

In the case of `Cc1ccc(-c2cc(C(=O)Oc3ccccc3Cl)no2)cc1C`, the Potency result is “inactive”.

`COc1ccc(NC(=O)CCNS(=O)(=O)c2ccc3c(c2)c(=O)n(C)c(=O)n3C)cc1OC`: the activity, negative = inhibition is 4.33% [at 102 µM] (inactive).

Take `Cc1ccccc1-c1ccc(C(=O)O)s1`: the Potency entry was “inactive”. In the case of `O=C(CCc1nnc(Cc2ccc3c(c2)OCO3)o1)NCCc1ccccc1Cl`, the activity, negative = inhibition is 27.8% [at 0.501 µM] (inactive). As for `CN(C)CCOC(=O)C(c1ccccc1)C1(O)CCCC1` (stereo unspecified), the activity, negative = inhibition is 4.21% [at 2.33 µM] (inactive).

Turning to `CCCNC(=O)C1CCN(c2nc3ccc(C)cc3[nH]2)CC1`, the Potency entry is “inactive”. The same measure, in the same setting: in the case of `CC(=O)N1c2ccc(S(=O)(=O)N3CCCCCC3)cc2CC1C(=O)NCc1ccccc1C` (stereo unspecified) it was “inactive”; in that of `CCc1nc(-c2cc(S(=O)(=O)N3CCN(c4ccc(OC)cc4)CC3)ccc2OC)no1`, 0.631 µM (active). Still for that read-out and setting: in the case of `C=CCc1c(C)nc2cc(-c3ccccc3)[nH]n2c1=O` it was “inactive”.

For the compound `CCc1noc(C)c1C(=O)Nc1nc(-c2ccccc2)cs1`, the activity, negative = inhibition is -39.9% [at 102 µM] (inactive).

As to `CC(C)c1ccc(NC2CCCN(C(=O)c3ccncc3)C2)cc1` (stereo unspecified), the Potency entry is “inactive”. On the same count and under the same terms, the same measure for `CCOc1cc(-c2noc(CCC(=O)N3CCOCC3)n2)ccc1OC`: “inactive”; for `Cc1ccc(N2C(=O)C3CC3C2=O)cc1` (stereo unspecified): “inactive”; for `CCOC(=O)c1ccc(NC(=S)N2CCN(c3ccccn3)CC2)cc1`: “inactive”. As for `NNc1nnc(NN)c2ccccc12`, the Potency was 25.1 µM (active). As to `Cc1ccc(NC(=O)CN(C)C(=O)c2ccc(Br)o2)cc1`, the Potency entry is “inactive”.

For `O=C(Nc1nnc(-c2ccccc2F)s1)c1ccccc1F`, the Potency entry is “inactive”. Still for that read-out and setting: the same measure for `O=C(Cn1c(=O)sc2ccccc21)Nc1nc2c(s1)CCCC2`: “inactive”; for `COc1ccc(N2CCN(Cc3nnc(-c4ccccc4)o3)CC2)cc1`: 35.5 µM (active); for `O=C(CN1CCOC1=O)N1CCCC(Nc2ccc(F)c(F)c2)C1` (stereo unspecified): “inactive”. On the same count and under the same terms, the same measure for `CCc1ccc(Nc2nn3c(=O)c4cc5c(cc4nc3s2)OCO5)cc1`: “inactive”; for `O=C(Cn1nnc(-c2ccccc2)n1)NC(=O)NC1CCCC1`: “inactive”. Same read-out and setting: in the case of `CN(CC(=O)Nc1cccc(F)c1)C(=O)C1CC(=O)N(CCc2ccccc2)C1` (stereo unspecified) it was “inactive”; in that of `COc1ccccc1CNC(=O)c1ccc(NC(=O)N2CC(C)Sc3ccccc32)cc1` (stereo unspecified), “inactive”. For `COc1ccc2oc(C(=O)NCC(Cc3ccccc3)N(C)C)c(C)c2c1` (stereo unspecified), the activity, negative = inhibition is -3.8% [at 102 µM] (inactive). On the same count and under the same terms, the same measure for `COc1ccccc1NS(=O)(=O)c1ccc(C)c(C(=O)NCC(c2ccco2)N(C)C)c1` (stereo unspecified): 22.9% [at 0.501 µM] (inactive). As for `O=S(=O)(ON(c1ccccc1)S(=O)(=O)c1ccccc1)c1ccccc1`, the Potency entry is “inactive”. The same measure, in the same setting: the same measure for `Cn1c(Nc2ccccc2)cc(=O)n(C)c1=O`: “inactive”; for `O=C(c1cccc(Cl)c1)N1CCN(Cc2ccccc2)CC1`: “inactive”; for `Cn1c(-c2sc3cc(C(F)(F)F)cnc3c2-c2ccccc2)n[nH]c1=S`: 2.24 µM (active). As to `CCn1cc(C(=O)NCc2ccccc2)c(=O)c2cc(S(=O)(=O)N3CCCCC3)ccc21`, the Potency entry was “inactive”. As to `O=C(CSc1nnc(-c2ccco2)o1)NCC(=O)c1ccccc1`, the Potency result was “inactive”. With `Cc1cccc(NC(=O)c2nc(S(=O)(=O)Cc3ccccc3)ncc2Cl)c1`, the Potency was 39.8 µM (active). On the same count and under the same terms, the same measure for `O=C(COC(=O)CCCN1C(=O)c2cccc3cccc(c23)C1=O)NC1CCS(=O)(=O)C1` (stereo unspecified): “inactive”.

Turning to `Cc1cc(C)c(-c2csc(NC(=O)CCCc3nc4ccccc4c(=O)[nH]3)n2)c(C)c1`, the Potency is 50.1 µM (active). For `Cn1c(=O)n(Cc2c(F)cccc2Cl)c(=O)c2c1nc1n2CCN1c1ccc(F)cc1`, the Potency entry was “inactive”. On the same count and under the same terms, in the case of `Cc1cccc(N2CCN(C(=O)c3cccc(N4C(=O)C5C6C=CC(C6)C5C4=O)c3)CC2)c1C` (stereo unspecified) it was “inactive”; in that of `O=C(C1=C(O)C(=O)N(c2ncccn2)C1c1cccs1)c1ccco1` (stereo unspecified), 10 µM (active). As to `Cc1ccc(-c2cc(=O)c3ccc(Cl)cc3[nH]2)cc1`, the Potency result was “inactive”. On the same count and under the same terms, in the case of `COC(=O)CSc1nnc(NC(=O)CCc2ccccc2)s1` it was “inactive”; in that of `O=S(=O)(Nc1cc(S(=O)(=O)N2CCOCC2)ccc1N1CCCC1)c1cccs1`, 20 µM (active); in that of `CC(=O)N1c2ccccc2CC1C(=O)N1CCN(c2ccc(F)cc2)CC1` (stereo unspecified), “inactive”. Turning to `CC(C)(C)c1nc(NCC2CCCO2)c2nnn(Cc3ccccc3)c2n1` (stereo unspecified), the Potency entry is “inactive”. Same read-out and setting: the same measure for `CC(NC(=O)CCc1cn(Cc2ccccc2Cl)c2ccccc12)c1ccccc1` (stereo unspecified): “inactive”.

As for `Cc1cccc(NC(=S)Nc2ccc(Cl)c(Cl)c2)c1`, the Potency entry is “inactive”. Same read-out and setting: in the case of `O=C(CC1N=C2c3ccccc3N=C(SCc3ccc(F)cc3)N2C1=O)NCc1cccs1` (stereo unspecified) it was “inactive”.
